The text below walks through data of PubChem BioAssay (NCI).

Compounds without any hit were thinned out: in the full panel of roughly 83,000, 20% have a hit.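 For each line, cells grew in 96-well plates with the test compound present at a single concentration for 48 hours.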 Unmarked numbers belong to inactive results. Calls of active or inactive are those of the source. Rule for the calls: active = growth percent below 10; inactive = the rest.

Holding throughout (assay): NCI-60 one-dose screen, 48 h (100 = growth as untreated, 0 = no growth, -100 = all killed)
The test system of one assay is HCT-15 colon. Particulars: 10 µM unless noted.
Another assay relates to HT29 colon. Particulars: 10 µM unless noted.
Another assay relates to SNB-75 CNS. As to conditions: 10 µM unless noted.
The next assay concerns SNB-19 CNS. As to conditions: 10 µM unless noted.
The test system of another assay is U251 CNS. Particulars: 10 µM unless noted.
A further assay concerns PC-3 prostate. Particulars: 10 µM unless noted.
The next assay has as its system SK-MEL-5 melanoma. Particulars: 10 µM unless noted.
Another assay relates to LOX IMVI melanoma. Particulars: 10 µM unless noted.
The test system of the next assay is SK-MEL-28 melanoma. Particulars: 10 µM unless noted.
The subject of the next assay is SK-MEL-2 melanoma. As to conditions: 10 µM unless noted.
The next assay concerns EKVX NSCLC. As to conditions: 10 µM unless noted.
Another assay concerns SN12C renal. As to conditions: 10 µM unless noted.
In another assay the test system is UO-31 renal. As to conditions: 10 µM unless noted.
In a further assay the test system is TK-10 renal. As to conditions: 10 µM unless noted.
A further assay has as its system ACHN renal. Particulars: 10 µM unless noted.
The test system of another assay is CAKI-1 renal. As to conditions: 10 µM unless noted.
For the next assay, the system named is A498 renal. Particulars: 10 µM.
For another assay, the system named is HL-60(TB) leukemia. Particulars: 10 µM unless noted.
For the next assay, the system named is CCRF-CEM leukemia. As to conditions: 10 µM unless noted.
Another assay deals with UACC-62 melanoma. Particulars: 10 µM unless noted.

For the molecule `CC(C)(N)Cc1ccccc1`, the growth is 105% in the assay on HCT-15 colon; 97.2% in the assay with HT29 colon; 103% in the assay on SNB-75 CNS; 108% in the assay on SNB-19 CNS; 105% in the assay with U251 CNS; 88.9% in the assay on PC-3 prostate. The growth with SK-MEL-5 melanoma is 116%; in the assay on LOX IMVI melanoma, 103%; in the assay on SK-MEL-28 melanoma, 116%; in the assay on SK-MEL-2 melanoma it was 108%; in the assay on EKVX NSCLC it was 99.1%; in the assay with SN12C renal, 108%. Moreover, the growth is 84.7% in the assay on UO-31 renal; 96.5% in the assay on TK-10 renal; 106% with ACHN renal; 97.6% with CAKI-1 renal; 111% in the assay with A498 renal; 94.9% with HL-60(TB) leukemia. For the same molecule, the growth in the assay with CCRF-CEM leukemia was 100%.
As for `CC(=O)O[C@H]1C(=O)[C@@]2(C)[C@H]([C@H](OC(=O)c3ccccc3)[C@]3(O)C[C@H](OC(=O)[C@H](OC(=O)OC[C@@H]4COC(C)(C)O4)[C@@H](NC(=O)c4ccccc4)c4ccccc4)C(C)=C1C3(C)C)[C@]1(OC(C)=O)CO[C@@H]1C[C@@H]2O`, the growth with HCT-15 colon is 3.91% (active); in the assay on HT29 colon, -2.35% (active); in the assay with SNB-75 CNS, -15.6% (active); in the assay with SNB-19 CNS, 12.7%; in the assay on U251 CNS it was 17%; with PC-3 prostate it was 22.1%. The growth with SK-MEL-5 melanoma was 22%; with UACC-62 melanoma it was 24.2%; with SK-MEL-28 melanoma, 52%; in the assay on SK-MEL-2 melanoma it was 24.3%; with EKVX NSCLC, 29.1%; in the assay with SN12C renal it was 27%. The growth with UO-31 renal is 34.1%; in the assay with TK-10 renal, 26%; in the assay with ACHN renal it was 36.2%; in the assay with CAKI-1 renal it was 27.4%; in the assay with A498 renal, 13.4%; in the assay with HL-60(TB) leukemia, 4.01% (active). For the same molecule, the growth with CCRF-CEM leukemia is 17.8%.
Turning to `O=C(CCCCCNC1=CC(=O)c2ccccc2C1=O)NCCC[Te]c1ccccc1`, the growth is -20.1% (active) in the assay with HCT-15 colon; -47.5% (active) in the assay on HT29 colon; -26% (active) in the assay on SNB-75 CNS; 5.42% (active) in the assay on SNB-19 CNS; -8.56% (active) in the assay on U251 CNS; -0.995% (active) in the assay with PC-3 prostate. For the same molecule, the growth in the assay on SK-MEL-5 melanoma is -92.9% (active); in the assay on LOX IMVI melanoma it was -22.1% (active); in the assay on SK-MEL-28 melanoma, -42% (active); with SK-MEL-2 melanoma, 8.28% (active); with EKVX NSCLC, -31.9% (active); in the assay with SN12C renal it was -8.47% (active). In addition, the growth was 16.9% in the assay with UO-31 renal; -14.8% (active) in the assay with TK-10 renal; -71.2% (active) in the assay with ACHN renal; -55.8% (active) in the assay with CAKI-1 renal; -57.7% (active) with A498 renal; 28.1% in the assay with HL-60(TB) leukemia. For the same molecule, in the assay on CCRF-CEM leukemia, the growth is -15.3% (active).
As to `C=COC(=O)CCN1CC1`, the growth in the assay with HCT-15 colon was 109%; with HT29 colon, 110%; in the assay with SNB-75 CNS, 101%; in the assay on SNB-19 CNS, 96.3%; in the assay with U251 CNS, 101%; in the assay on PC-3 prostate it was 97.5%. The growth in the assay with SK-MEL-5 melanoma was 105%; in the assay on LOX IMVI melanoma, 100%; with SK-MEL-28 melanoma, 113%; in the assay on SK-MEL-2 melanoma, 115%; in the assay on EKVX NSCLC, 103%; with SN12C renal it was 102%. Moreover, the growth in the assay with UO-31 renal was 90.6%; with TK-10 renal, 110%; in the assay with A498 renal, 77.4%; in the assay with HL-60(TB) leukemia, 92.3%; in the assay with CCRF-CEM leukemia, 105%.
In the case of `NC(CCl)CCl`, the growth in the assay with HCT-15 colon is 87.3%; in the assay on HT29 colon it was 97.8%; with SNB-75 CNS, 90.3%; with SNB-19 CNS it was 105%; in the assay on U251 CNS, 99.8%; in the assay with PC-3 prostate, 104%. Besides, the growth in the assay with SK-MEL-5 melanoma is 99.4%; in the assay on LOX IMVI melanoma it was 106%; in the assay on SK-MEL-28 melanoma, 98.3%; in the assay with SK-MEL-2 melanoma it was 124%; in the assay on SN12C renal it was 101%; with UO-31 renal, 93.3%. In addition, the growth in the assay on TK-10 renal is 111%; in the assay on ACHN renal, 104%; with CAKI-1 renal, 99.3%; in the assay with A498 renal, 111%; with HL-60(TB) leukemia, 123%.
In the case of `COC(=O)[C@@H](C)C[C@H](Cc1ccc(F)cc1)NC(=O)c1csc([C@@H](C[C@H](C(C)C)N(C)C(=O)[C@@H](NC(=O)[C@H]2CCCCN2C)C(C)C)OC(C)=O)n1`, the growth in the assay with HCT-15 colon is 15.6%; with HT29 colon it was 3.51% (active); in the assay on SNB-75 CNS, 63.8%; in the assay on SNB-19 CNS, 36.6%; in the assay on U251 CNS, 6.95% (active); in the assay on PC-3 prostate, 28.4%. Further, the growth with SK-MEL-5 melanoma is -32.8% (active); with LOX IMVI melanoma, 23.1%; in the assay on SK-MEL-28 melanoma, 58.9%; in the assay on SK-MEL-2 melanoma it was 37.7%; in the assay with EKVX NSCLC it was 48.7%; in the assay on SN12C renal it was 26.6%. Further, the growth with UO-31 renal is 47%; with TK-10 renal it was 50.2%; in the assay with ACHN renal, 22.1%; with A498 renal it was -3.94% (active); in the assay with CCRF-CEM leukemia it was 12.3%.
Turning to `CN1CCC(c2c[nH]c3ccccc23)C1` (stereo unspecified), the growth with HCT-15 colon was 102%; in the assay with HT29 colon, 100%; with SNB-75 CNS, 95.5%; with SNB-19 CNS it was 95.2%; in the assay with U251 CNS, 98.2%; in the assay on PC-3 prostate it was 112%. For the same molecule, the growth was 130% in the assay with SK-MEL-5 melanoma; 88.2% with LOX IMVI melanoma; 107% in the assay on SK-MEL-28 melanoma; 87.5% in the assay on SK-MEL-2 melanoma; 98.1% in the assay with EKVX NSCLC; 124% in the assay with SN12C renal. For the same molecule, the growth in the assay on UO-31 renal was 69.1%; in the assay with TK-10 renal, 154%; with ACHN renal, 96.2%; with A498 renal, 113%; in the assay with CCRF-CEM leukemia it was 98.7%.
As to `Cn1cc(-c2csc(-c3cn(CCCCN4CCCCC4)c4ccccc34)n2)c2cccnc21`, the growth in the assay with HCT-15 colon is -74.9% (active); with HT29 colon, -85.6% (active); in the assay with SNB-75 CNS, 53.1%; with SNB-19 CNS, -32.1% (active); in the assay with U251 CNS it was -72.3% (active); in the assay with PC-3 prostate, 51.3%. The growth in the assay on SK-MEL-5 melanoma was -92.1% (active); in the assay with LOX IMVI melanoma, -72.6% (active); in the assay with SK-MEL-28 melanoma, -79.2% (active); in the assay with SK-MEL-2 melanoma, 37.9%; in the assay with EKVX NSCLC, 69.9%; with SN12C renal, 81.8%. In addition, the growth was -77.8% (active) with UO-31 renal; 50.2% in the assay with TK-10 renal; -96.4% (active) in the assay on ACHN renal; 81% with A498 renal; -62.3% (active) in the assay with HL-60(TB) leukemia; -11% (active) in the assay with CCRF-CEM leukemia.
With `COc1ccc2c(c1)c(-c1nc(-c3cn(C)c4ncccc34)cs1)cn2CCCCN1CCCCC1`, the growth in the assay with HCT-15 colon was -80.9% (active); in the assay with HT29 colon, -72.6% (active); in the assay with SNB-75 CNS, 63.9%; with SNB-19 CNS, -1.68% (active); in the assay on U251 CNS, -85.6% (active); in the assay with PC-3 prostate, -66.3% (active). For the same molecule, the growth is -80.4% (active) in the assay with SK-MEL-5 melanoma; -78% (active) in the assay with LOX IMVI melanoma; -69% (active) in the assay on SK-MEL-28 melanoma; -31.5% (active) in the assay with SK-MEL-2 melanoma; 55.4% in the assay with EKVX NSCLC; -79.7% (active) with SN12C renal. Further, the growth in the assay with UO-31 renal was -89.4% (active); in the assay on TK-10 renal, -26.8% (active); with ACHN renal, -95.2% (active); in the assay on A498 renal it was 71.8%; in the assay with HL-60(TB) leukemia it was -64.9% (active); with CCRF-CEM leukemia, -50.5% (active).
